In PubChem BioAssay (NCI):
Where “and” joins values, the source holds several entries; their conditions need not be identical. Identical values can stand only once. Compounds without any hit were thinned out: in the full panel of roughly 79,000, 15% have a hit. Some compounds were tested as several samples or in several runs, with calls that do not always agree. Calls of active or inactive are those of the source. Rule as the data show it: active = growth inhibition above about 70%; inactive = the rest.

Tests used:
[1] = NCI Yeast Anticancer Drug Screen. Data for the rad50 strain (AID 155);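 also: 0% = growth of vehicle-only cultures of the same strain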; details: S. cerevisiae rad50 strain growth inhibition, stronger effect = higher value
In short: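 Growth of the mutant yeast was measured after compound exposure and referenced to vehicle-treated cultures.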

[2] = NCI Yeast Anticancer Drug Screen. Data for the mec2-1 strain (AID 157); details: S. cerevisiae mec2-1 strain, stronger effect = higher value
In short: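 Mutant yeast (mec2-1) grown with compound; growth inhibition relative to vehicle control reported.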

[3] = NCI Yeast Anticancer Drug Screen. Data for the sgs1 mgt1 strain (AID 161);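 also: 0% = growth of cultures given vehicle only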; details: S. cerevisiae sgs1 mgt1 strain, stronger effect = higher value
In short: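 This yeast growth screen uses a strain with defined DNA-repair lesions; compound-treated growth is compared with vehicle-treated growth.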

[4] = NCI Yeast Anticancer Drug Screen. Data for the cln2 rad14 strain (AID 165);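 also: 0% = growth equal to vehicle treated cultures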; details: S. cerevisiae cln2 rad14 strain, stronger effect = higher value
In short: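 Readout is yeast growth inhibition versus vehicle-treated controls, using a strain with cln2 and rad14 alterations exposed to compound.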

[5] = NCI Yeast Anticancer Drug Screen. Data for the bub3 strain (AID 167); details: S. cerevisiae bub3 mutant strain, stronger effect = higher value
In short: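 Whole-cell yeast assay. The mutant strain was incubated with compounds, and growth inhibition was determined by comparison with vehicle-treated cells.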

[6] = NCI Yeast Anticancer Drug Screen. Data for the mlh1 rad18 strain (AID 175); details: S. cerevisiae mlh1 rad18 strain growth inhibition, stronger effect = higher value
In short: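 Genetically defined yeast (DNA repair-deficient) exposed to compounds; growth inhibition determined relative to vehicle.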

[7] = at 5.0 µM (retest, dose inferred, filed as 0.5)
[8] = at 50.0 µM (retest, dose inferred, filed as 5.0)

Structure (SMILES) | growth inhibition [1, 7] | growth inhibition [1, 8] | growth inhibition ([1]; at 50.0 µM) | growth inhibition [2, 7] | growth inhibition [2, 8] | growth inhibition ([2]; at 50.0 µM) | growth inhibition [3, 7] | growth inhibition [3, 8] | growth inhibition ([3]; at 50.0 µM) | growth inhibition [4, 7] | growth inhibition [4, 8] | growth inhibition ([4]; at 50.0 µM) | growth inhibition [5, 7] | growth inhibition [5, 8] | growth inhibition ([5]; at 50.0 µM) | growth inhibition [6, 7] | growth inhibition [6, 8] | growth inhibition ([6]; at 50.0 µM)
c1ccc(CSC(SCc2ccccc2)(c2ccccc2)c2ccccc2)cc1 | 30% (inactive) | 88% (active) | 14.4% (inactive) and 72% (active) | 13% (inactive) | 93% (active) | 5.7% (inactive) and 63.5% (inactive) | 2% (inactive) | 90% (active) | 14.8% (inactive) and 76.8% (active) | 11% (inactive) | 87% (active) | 18.2% (inactive) and 65.3% (inactive) | -16% (inactive) | 83% (active) | 15.4% (inactive) and 74.8% (active) | 22% (inactive) | 92% (active) | 13.7% (inactive) and 81.3% (active)
CN(C)CCC(=O)c1cccc([N+](=O)[O-])c1 | 10% (inactive) | 85% (active) | 39.3% (inactive) and 83.9% (active) | 13% (inactive) | 87% (active) | 4.1% (inactive) and 88.5% (active) | 12% (inactive) | 89% (active) | 11.4% (inactive) and 96% (active) | 7% (inactive) | 71% (active) | 31.4% (inactive) and 34.9% (inactive) | 2% (inactive) | 92% (active) | 14.5% (inactive) and 90.2% (active) | 11% (inactive) | 96% (active) | 33.4% (inactive) and 96.8% (active)
Clc1c(C(Cl)(Cl)Cl)nsc1N1CCCCC1 | 17% (inactive) | 58% (inactive) | 50.6% (inactive) | 16% (inactive) | 51% (inactive) | 23.1% (inactive) | -3% (inactive) | 39% (inactive) | 33.1% (inactive) | 17% (inactive) | 10% (inactive) | 28% (inactive) | 1% (inactive) | 18% (inactive) | 51.4% (inactive) | 18% (inactive) | 84% (active) | 46.7% (inactive)
OC(CN1CCCC2CCCCC21)c1cc2ccccc2c2ccccc12 (stereo not given) | 0% (inactive) and -2% (inactive) | 97% (active) and 99% (active) | 98.7% (active) and 98.5% (active) | 20% (inactive) and -4% (inactive) | 80% (active) and 99% (active) | 98.4% (active) | -21% (inactive) and -6% (inactive) | 98% (active) and 99% (active) | 98.9% (active) and 98% (active) | -2% (inactive) | 94% (active) and 99% (active) | 99% (active) and 98.2% (active) | 0% (inactive) and -3% (inactive) | 91% (active) and 99% (active) | 99.2% (active) and 99% (active) | 13% (inactive) and 2% (inactive) | 99% (active) | 99.2% (active) and 99% (active)
O=S(=O)(c1ccc(F)cc1)c1ccc(F)cc1 | -4% (inactive) | -4% (inactive) | -4.4% (inactive) and 11.7% (inactive) | 10% (inactive) | 19% (inactive) | -35.6% (inactive) and -12.2% (inactive) | -6% (inactive) | -1% (inactive) | -3.8% (inactive) and -3.55% (inactive) | -5% (inactive) | -7% (inactive) | 3.2% (inactive) and 47.4% (inactive) | -1% (inactive) | 0% (inactive) | -4.15% (inactive) and 19.1% (inactive) | 3% (inactive) | 10% (inactive) | 6.7% (inactive) and 35.2% (inactive)
Nc1cc2ccc(O)cc2c2ccccc12 | 0% (inactive) | 81% (active) | 94.8% (active) | 4% (inactive) | 51% (inactive) | 86.2% (active) | -1% (inactive) | 54% (inactive) | 91% (active) | 1% (inactive) | 34% (inactive) | 67.5% (inactive) | 2% (inactive) | 89% (active) | 93.4% (active) | -1% (inactive) | 82% (active) | 94.7% (active)
O=C(/C=C/c1cccnc1)c1ccccc1 | 2% (inactive) | 48% (inactive) | 9.2% (inactive) and 25.8% (inactive) | 0% (inactive) | 67% (inactive) | -9.2% (inactive) and 41.6% (inactive) | -1% (inactive) | 65% (inactive) | -15.7% (inactive) and 61.4% (inactive) | 5% (inactive) | 14% (inactive) | 15.1% (inactive) and 3.65% (inactive) | 0% (inactive) | 40% (inactive) | -10% (inactive) and 25.5% (inactive) | 4% (inactive) | 36% (inactive) | -21.9% (inactive) and 69.2% (inactive)
CC(C)CCCC(C)C1CCC2C3CC=C4CC([n+]5cccc6ccccc65)CCC4(C)C3CCC12C (stereo not given) | 78% (active) | 90% (active) | 93.3% (active) | 11% (inactive) | 92% (active) | 95.4% (active) | 60% (inactive) | 50% (inactive) | 94.8% (active) | 39% (inactive) | 91% (active) | 68% (inactive) | 74% (active) | 89% (active) | 92.2% (active) | 74% (active) | 89% (active) | 95.2% (active)
COc1cc(O)ccc1C(=S)SC | 6% (inactive) | 78% (active) | 85% (active) | 1% (inactive) | 18% (inactive) | 29.6% (inactive) | 5% (inactive) | 66% (inactive) | 42.5% (inactive) | 0% (inactive) | 29% (inactive) | 9% (inactive) | -5% (inactive) | 33% (inactive) | -6.9% (inactive) | 12% (inactive) | 87% (active) | 30.9% (inactive)
Cc1noc(-c2ccc([N+](=O)[O-])o2)n1 | 6% (inactive) | 85% (active) | 93.5% (active) | -1% (inactive) | 82% (active) | 52.1% (inactive) | 5% (inactive) | 87% (active) | 74.6% (active) | -6% (inactive) | 57% (inactive) | 57.9% (inactive) | 2% (inactive) | 80% (active) | 63.9% (inactive) | 24% (inactive) | 94% (active) | 87.8% (active)
COc1ccc2nc3cc(Cl)ccc3c(NCCCNCc3cc(OC)c(OC)c(OC)c3)c2c1 | 18% (inactive) | 92% (active) | 98.2% (active) | -3% (inactive) | 62% (inactive) | 98.3% (active) | 6% (inactive) | 87% (active) | 98.3% (active) | 21% (inactive) | 83% (active) | 98.8% (active) | 22% (inactive) | 82% (active) | 98.8% (active) | 3% (inactive) | 92% (active) | 98% (active)
O=C1C(CN2CCOCC2)CCCC1CN1CCOCC1 (stereo not given) | 0% (inactive) | 97% (active) | 12.2% (inactive) and 1.25% (inactive) | 4% (inactive) | 98% (active) | 35% (inactive) and 33.8% (inactive) | 2% (inactive) | 96% (active) | 10.8% (inactive) and 24.9% (inactive) | 3% (inactive) | 97% (active) | 19.1% (inactive) and -27.2% (inactive) | 0% (inactive) | 95% (active) | 1.05% (inactive) and 69.5% (inactive) | 3% (inactive) | 97% (active) | 26.8% (inactive) and 9.15% (inactive)
NC(CC(=O)O)C(=O)O (stereo not given) | -2% (inactive) | 2% (inactive) | -21.4% (inactive) and 99.3% (active) and 3.3% (inactive) | -10% (inactive) | -3% (inactive) | -7.85% (inactive) and 99.6% (active) and 9.7% (inactive) | -3% (inactive) | 0% (inactive) | -30.9% (inactive) and 98% (active) and -5.9% (inactive) | 4% (inactive) | -7% (inactive) | -7.75% (inactive) and 99.3% (active) and 16.6% (inactive) | 5% (inactive) | 0% (inactive) | -10.1% (inactive) and 99.6% (active) and -3.75% (inactive) | -3% (inactive) | 4% (inactive) | -14.1% (inactive) and 99.5% (active) and 21.2% (inactive)
CCCCCCCCCCCCCCCCOP(=O)(O)OP(=O)(O)OCC1OC(n2ccc(N)nc2=O)C(O)C1O (stereo not given) | 97% (active) | 97% (active) | -2% (inactive) and 81.4% (active) | 98% (active) | 98% (active) | -2.65% (inactive) and 89.8% (active) | 98% (active) | 98% (active) | 55% (inactive) and 87.5% (active) | 92% (active) | 90% (active) | 9.5% (inactive) and 84.7% (active) | 98% (active) | 98% (active) | -9.4% (inactive) and 84.5% (active) | 94% (active) | 95% (active) | 33% (inactive) and 90.5% (active)
CN(C)/C=C1\CCc2ccc([N+](=O)[O-])cc2C1=O | 19% (inactive) | 21% (inactive) | 6.9% (inactive) | 17% (inactive) | 25% (inactive) | 0.45% (inactive) | 24% (inactive) | 29% (inactive) | 16.4% (inactive) | 31% (inactive) | 17% (inactive) | 12.1% (inactive) | 26% (inactive) | 19% (inactive) | 21.4% (inactive) | 29% (inactive) | 35% (inactive) | -28.4% (inactive)
